Source: ChEMBL document CHEMBL3988442, “University of Dundee, Small-Polar-MMV Screening Library” (2021)
The whole screen tested about 53,000 compounds, of which about 900 (1.7%) showed an effect of 50% or more. Shown is part of a subset that was picked to be rich in strong results.

Tested on: Mycobacterium tuberculosis
Experiment: Cornell - Phenotypic assay to identify agents that inhibit growth of Mycobacterium tuberculosis
Assay type: functional
Design: scale not given: direction of the effect not stated beside the values
Conditions: 10 mM as filed; unlikely as a test dose

SMILES | Percent Effect [%]
COC(=O)N1CCC(Nc2ccc(Cl)c(C#N)n2)C1 (stereo not drawn) | 21.5
Cc1nnc([C@@]23CCO[C@@H]2CCN(Cc2ccc4c(c2)OCO4)C3)o1 | -5.266
CCc1ccc2c(C3CN(CC4CCC4)C3)ncn2c1.O=C(O)C(F)(F)F | 77.11
O=C(C[S+]([O-])Cc1cccc(Cl)c1)NC1CCCC1 (stereo not drawn) | 37.46
CN(C)C(=O)CN1C(=O)CCC12CCN(Cc1ccc(F)cc1)CC2.O=C(O)C(F)(F)F | 13.62
CCN(CC)C(=O)CCc1c(C)nc2cc(O)nn2c1C | 7.759
CC[C@H](N)C(=O)Nc1nn(CC(F)(F)F)c2cc(OC(C)C)ccc12 | 15.83
CCOC(=O)N1CCNC(c2cccs2)C1 (stereo not drawn) | -4.593
Cc1nccn1C1CCCN(C(=O)c2ccc3c(c2)nc(C)n3C)C1 (stereo not drawn) | -4.275
CC(c1nc(C(C)(C)C)no1)N1CCN(C(=O)CN2CCOCC2)CC1 (stereo not drawn) | 8.353
FC(F)(F)c1cc(-c2cccs2)nc(N2CCN3CCCC3C2)n1 (stereo not drawn) | 24.42
Cc1onc(-c2ccncc2)c1C(=O)NC1CCCOC1 (stereo not drawn) | 52.15
c1cc(CN2CCCC(c3ccnc4nccn34)C2)ccn1 (stereo not drawn) | 21.25
Cc1cc(C)nc(Nc2nccnc2C2CCCN(CCO)C2)n1 (stereo not drawn) | 54.85
N#Cc1ccc(C(=O)N2CCC3(CC2)CC3)cc1 | -6.813
O=C(c1ccncc1)N1CCc2[nH]nc(Nc3ccccc3)c2C1 | -24.78
Cc1cc(C)n(CC2CN(CCC(=O)NC3CCCCC3)CCO2)n1 (stereo not drawn) | -4.136
COc1ccc(C2CC(=O)Nc3nc(N4CCOCC4)sc32)cc1 (stereo not drawn) | 22.64
COc1cc(N2C[C@@H]3COC[C@]3(COc3cccnc3)C2)ncn1.O=C(O)C(F)(F)F.O=C(O)C(F)(F)F | -11.05
COCCn1ccc(=O)c(OCC(=O)Nc2cccc(OC)c2)c1C | -5.179
Cc1nc(N(C)C)cc(C2(C)CCCNC2)n1 (stereo not drawn) | 54.11
CCN(CC1CCCO1)C(=O)Nc1cc(OC)c(OC)cc1C (stereo not drawn) | 69.91
COCCC(=O)NCc1ccc(-c2ccccc2C(=O)O)nc1 | 47.85
Cc1cc(Nc2ccc(F)cn2)cc(C2CCN(Cc3ncc[nH]3)C2)n1 (stereo not drawn) | 67.32
CCOC(=O)c1n[nH]cc1-c1cncn1CCCn1nc(C)cc1C.Cl | 25.38

SMILES | Percent Effect [%]
CC(C)CNC(=O)C[S+]([O-])Cc1csc(C2CCCCC2)n1 (stereo not drawn) | 18.38
FC(F)(F)c1cc(C2CCCN(c3cnccn3)C2)n2ccnc2n1 (stereo not drawn) | 5.193
Cc1ccc(S(=O)(=O)c2ncccc2CN2CCCC2)cc1 | -5.255
COCc1nc(C(=O)OCC2CCN(c3ccccc3)C2)cs1 (stereo not drawn) | 17.1
Cc1cc(C)n(CCCn2cncc2-c2ccc3c(c2)CC(C)N3C)n1.Cl (stereo not drawn) | 63.97
Cc1ccc(CN2CCC3(CCCN3C(=O)C(C)C)CC2)o1 | -8.279
COc1ccc(Cl)cc1-c1nc(N)nc(N)n1 | -5.371
CN(Cc1nccs1)c1nc(-c2ccccn2)nc2c1CCNCC2 | 28.38
CCC(C(=O)Nc1ccc2nc(C)oc2c1)N1CCCC1=O (stereo not drawn) | -18.53
CCc1nnc(NC(=O)c2c3c(nn2C2CCS(=O)(=O)C2)CCC3)s1 (stereo not drawn) | -18.44
COc1ccc(OC)c(C2CC(=O)Nc3nc(N4CCOCC4)sc32)c1 (stereo not drawn) | 77.37
CC(C)[C@H](NC(=O)N1CCN(c2ccc(Cl)cc2)CC1)C(=O)NC1CC1 | 4.583
N#Cc1ccc(C(=O)O)nc1/C=C/c1cccc(Br)c1 | 10.67
CC(=O)NC1CCN(C(=O)Nc2cccc(C(F)(F)F)c2)CC1 | 20.69
CCCc1nnc(N2CCN(c3ccccc3Cl)CC2)o1 | 51.83
C[C@@H]1CN(C(=O)c2cc(COc3ccc4c(c3)OCO4)[nH]n2)C[C@H](C)O1 | 3.14
CCc1ccc(C(COC)NC(=O)c2ccc(C(N)=O)cc2)o1 (stereo not drawn) | 17.07
COC(=O)N1CC2(CCNCC2)c2cc(Cl)ccc21.Cl | 26.9
O=C(c1cc(Cn2ccc3ccccc32)[nH]n1)N1CCC[C@H]1CO | 36.89
Cc1ccc(-c2ccc(Cl)nn2)cc1S(N)(=O)=O | 6.758
CC(O)c1cccc(Nc2nc(NCCO)c3ccccc3n2)c1 (stereo not drawn) | -13.85
Cc1cnc(NS(=O)(=O)c2cccc(C#N)c2)s1 | -17.84
CN(CC(=O)Nc1ccon1)S(=O)(=O)c1cc(Cl)ccc1Cl | -21.56
COc1ccccc1CCNC(=O)C1CCC(Cn2cnnn2)CC1 (stereo not drawn) | 3.007
Cc1[nH]/c(=N\C(=O)c2csc(NC3CCCC3)n2)sc1C | 105

SMILES | Percent Effect [%]
COc1cccc(CNCc2cccc(Cl)c2)c1O | 2.888
O=S(=O)(c1ccc(-c2cnco2)cc1)N1CCCC2(CCNCC2)CC1 | -3.285
CN1CCC2(CC1)C(=O)N(CC1CC1)c1ccccc12.O=C(O)C(F)(F)F | 8.295
O=C(c1ccncc1F)N1CCc2ncnc(-c3ccncc3)c2CC1 | -7.007
Nc1ncc(-c2ccc(F)cc2)c(C2CCCNC2)n1 (stereo not drawn) | 2.627
Cc1ccc(C2(CN3CCN(Cc4cncn4C)CC3)CC2)cc1.Cl | -21.08
COCC1CCCN(C(=O)c2ccc(NC(=O)CC(C)C)c(C)c2)C1 (stereo not drawn) | -1.652
COc1ccc(-c2nc(CN3CC(n4cccn4)C3)no2)cc1 | 15.06
O=C(c1cc(COc2ccc3c(c2)OCO3)[nH]n1)N1CCSCC1 | 102
N#Cc1ccc(N2CCC3(CC2)CC(OCc2cccnc2)CO3)cc1.O=C(O)C(F)(F)F (stereo not drawn) | 25.8
CC(C)CN1Cc2c(C(=O)N(C)C)ncn2-c2ccccc2S1(=O)=O | -10.19
CCc1cc(C(C)Nc2nc(-c3cccnc3)nc3c2CNC3)on1 (stereo not drawn) | 9.073
O=C(Nc1ccnc(OC2CCOC2)c1)c1ccc(F)cc1Cl (stereo not drawn) | 1.296
CCc1ccc(CN(CCCn2ccnc2)Cc2ccc(C)s2)o1.O=C(O)CC(O)(CC(=O)O)C(=O)O | 67.99
CC(C)CNC(=O)c1cc2c(s1)CCN2S(C)(=O)=O | -19.48
CC(=O)Nc1nc(C(=O)N2CCCC(c3cc(C)[nH]n3)C2)cs1 (stereo not drawn) | -1.903
Cc1nc(CN2CCCC23CCN(c2nc4ccccc4s2)CC3)co1 | 53.88
Cc1noc(C)c1CN1CCOCC12CCN(c1nccs1)CC2.O=C(O)C(F)(F)F | -2.189
Cc1cc(CS(=O)(=O)C(C)C(=O)N(C)c2ccccc2)on1 (stereo not drawn) | -17.42
O=C(Nc1ccc(Br)cc1F)c1ccc(N2CCOCC2)nn1 | -1.334
COCCNC(=O)c1cccnc1Sc1cc(OC)ccc1OC | -23.48
CC(=O)Nc1nc(C(=O)NC(C)c2ccncc2)cs1 (stereo not drawn) | -46.84
O=C(Nc1cccn(Cc2ccc(F)cc2)c1=O)c1cnc[nH]1 | 15.84
OC1CCN(Cc2cc3c(cc2Br)OCCO3)CC1 | 5.885
O=C(CN1CCOCC1)Nc1ccc(C(F)(F)F)cc1Cl | -3.484

SMILES | Percent Effect [%]
O=C(O)C(F)(F)F.O=C([C@H]1C[C@H]2OCC[C@H]2N(Cc2ccccn2)C1)N1CCCCO1 | -19.88
CCNC(=O)[C@@H]1C[C@@H](NC(=O)Cc2cc(C)no2)CN1Cc1ccsc1 | -13.59
COc1ccccc1C1CC(=O)Nc2c1c(=O)[nH]n2C(C)C (stereo not drawn) | 7.683
O=C(O)CCCN1C[C@@H](c2ccccc2F)[C@@]2(CCCCC(=O)N2)C1 | 43.05
CC(C)c1nn(C)c(N(C)C)c1CNC1CCC(O)CC1 (stereo not drawn) | 21.48
Cc1noc(C)c1CNC(=O)N1CCCC(C)CC1 (stereo not drawn) | 12.27
Cc1cc(CNc2cc(Cl)ccc2Cl)no1 | 51.97
Cc1cc(NC(=O)C(C)N2CCN(c3ccccc3F)CC2)no1 (stereo not drawn) | 2.813
Cn1cc(CN(Cc2ccccn2)Cc2ccccc2Cl)cn1 | 9.224
CCOC(=O)C1CCN(C(=O)c2cc(F)ccc2-n2cnnn2)CC1 | -0.0971
CS(=O)(=O)NCC1Cc2ccccc2O1 (stereo not drawn) | -12.85
Cc1cnn(CCNCc2csc(C)n2)c1 | 2.389
Cc1cnc(NC(=O)c2csc(NCC(C)C)n2)s1 | 60.38
O=C(NCc1ccccc1)[C@H]1C[C@@H]2CN(C(=O)NC3CCCC3)C[C@H]1O2 | -33.72
CN(C)C(=O)[C@@H]1CCO[C@@H]2CCN(Cc3ccccc3)C[C@@H]21.O=C(O)C(F)(F)F | 104.8
CN(C)C(=O)C1CCC2(CCN(C(=O)Nc3ccccc3)CC2)O1 (stereo not drawn) | 2.965
Cc1cccc(OC2CCN(C(=O)c3ccc4c(c3)OCO4)CC2)n1 | 37.52
Fc1cccnc1O[C@@H]1CN(Cc2ccccn2)[C@@H]2CCCO[C@@H]21.O=C(O)C(F)(F)F.O=C(O)C(F)(F)F | 2.355
CCC1CCCCN1Cc1ncc(C(C)(C)C)o1 (stereo not drawn) | -71.87
CCC(CN1CCOCC1)n1cncc1-c1ccc2c(c1)CCN2CC.Cl (stereo not drawn) | 11.86
CN1C(=O)[C@H]2CC[C@@H]1CN(c1ncnc3ccsc13)C2 | 26.9
CCN(CC)c1ccc(NS(=O)(=O)c2cncc(F)c2)cn1 | 62.74
Cn1cccc1C(O)CNC(=O)c1ccc(F)c(F)c1 (stereo not drawn) | 19.39
